“And” between values parts separate entries of the source, which are not always exact repeats. Identical values can stand only once. Inconclusive results are not listed. Some structures have more than one record in an assay (separate samples or runs), and their calls can disagree. The source made the active and inactive calls. How the source made its calls: active means hit-call score of the fitted dose curve at least 0.9, where 1 is the maximum; inconclusive means response in the unintended direction; inactive means score below 0.9.
read-out: xenobiotic metabolism (CYP1A2), CYP1A2 (gene 1544); assay: CLD_CYP1A2_6hr: CellzDirect (CLD) Gene Expression Assay for xenobiotic metabolism (CYP1A2) at 6 hours (AID 2283663);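 on AC50: potency is for induction meaning a rise in mRNA above DMSO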
Experimental: CLD_6hr is a cell-based, multiplexed-readout assay that uses hepatocyte, a human liver primary cell, with measurements taken at 6 hours after chemical dosing in a 96-well plate.CLD_CYP1A2_6hr is one of 16 assay component(s) measured or calculated from the CLD_6hr assay. It is designed to make measurements of mRNA induction, a form of inducible reporter, as detected with chemiluminescence signals by Quantitative Nuclease Protection Assay (qNPA) technology.Data from the assay component CLD_CYP1A2_6hr was analyzed at the endpoint, CLD_CYP1A2_6hr, in the positive analysis fitting direction relative to DMSO as the negative control and baseline of activity. Using a type of inducible reporter, gain-of-signal activity can be used to understand changes in the reporter gene as they relate to the gene CYP1A2. Furthermore, this assay endpoint can be referred to as a primary readout. To generalize the intended target to other relatable targets, this assay endpoint is annotated to the cyp intended target family, where subfamily is xenobiotic metabolism.
Human hepatocyte cultures were treated daily for two consecutive days with fresh dosing solutions containing appropriate concentrations of the 320 ToxCast chemicals (chemical identities were blinded to CellzDirect and other ToxCast collaborators), vehicle control (0.2% DMSO), and positive control inducers as summarized in Table 1. Due to the large number of treatment groups and chemicals examined, the ToxCast chemicals were divided into two groups (spanning two independent cultures of hepatocytes from separate donor preparations (Hu778: ToxCast plates 1 and 2; Hu776: ToxCast plates 3 and 4). Each preparation of human hepatocyte cultures was treated with respective vehicle control, medium only control, set of six positive controls/reference chemicals for the five hepatic receptor pathways, and a subset of eight of the ToxCast chemicals (indoxacarb, pyrithiobac-sodium, norflurazon, cyhalofop-butyl, methomyl, thiram, acetochlor, and propiconazole). These replicate data, coupled with internal replicates designed within the blinded ToxCast chemical library, provided additional data to evaluate interindividual differences between hepatocyte preparations and their potential impact on chemical profiles.Cell morphology and integrity were evaluated using phase-contrast microscopy as an indicator of hepatocyte cell health (Tyson & Green, 1987). Cultures for each treatment group (i.e., media, vehicle [0.2% DMSO], positive control inducers [multiple concentrations], and the ToxCast chemicals [multiple concentrations]) were observed and cell morphology was assessed relative to vehicle control cultures at each harvest time point (0, 6, 24, or 48 h). […] Images were evaluated at the conclusion of the study to assess changes in cell integrity and account for the effects of chemical exposure on uncharacteristic changes in concentration-dependent gene expression profiles. The results from these determinations of apparent cytotoxicity were annotated (yes/no) alongside the corresponding qNPA data for reference.At the conclusion of each treatment period, hepatocyte cultures (96-well) were washed with 1 volume of HBSS, lysed by addition of 25 ul ArrayPlate lysis buffer (HTG, Tucson, AZ), and 70 ul/well of Denaturation Oil, denatured by incubation at 95C for 10 min, and frozen at approximately -70C until analysis by nuclease protection assay (qNPA) (Roberts et al., 2007). For qNPA analysis, cell lysates were thawed at 50C for approximately 30 min, qNPA probes were added, and samples were incubated at 95C for 10 min to begin the detection process by denaturing the target RNA, dissociating the duplexes and secondary structure hybridization. At the conclusion of the hybridization period, S1 nuclease reagent was added to each sample to digest all nonprotected nucleotides at 50C for 60-90 min. […]

| SMILES | outcome | AC50 |
| --- | --- | --- |
| COc1nc(NC(C)C)nc(NC(C)C)n1 | inactive | – |
| CCOC(=O)CC(SP(=S)(OC)OC)C(=O)OCC (stereo not given) | – | 3.97 µM (active) |
| CCCCNC(=O)OCC#CI | inactive | 0.591 µM (active) |
| C=CC1(C)OC(=O)N(c2cc(Cl)cc(Cl)c2)C1=O (stereo not given) | – | 0.828 µM (active) |
| CCCCOC(=O)c1ccccc1C(=O)OCCCC | inactive | 3.87 µM (active) |
| C=CCC1=C(C)[C@@H](OC(=O)[C@@H]2[C@@H](C=C(C)C)C2(C)C)CC1=O | inactive | – |
| N#Cc1nn(-c2c(Cl)cc(C(F)(F)F)cc2Cl)c(N)c1S(=O)C(F)(F)F (stereo not given) | inactive | – |
| O=C(O)c1nc(Cl)ccc1Cl | inactive | 6.11 µM (active) |
| CCCCNC(=O)n1c(NC(=O)OC)nc2ccccc21 | inactive | – |
| CC1COC(Cn2cncn2)(c2ccc(Oc3ccc(Cl)cc3)cc2Cl)O1 (stereo not given) | inactive | – |
| COc1nc(C)nc(NC(=O)NS(=O)(=O)c2ccccc2Cl)n1 | inactive | 0.00149 µM (active) |
| CCCN(CCC)c1c([N+](=O)[O-])cc(S(N)(=O)=O)cc1[N+](=O)[O-] | inactive | – |
| COc1ccc(C(c2ccc(OC)cc2)C(Cl)(Cl)Cl)cc1 | – | 17.3 µM (active) |
| COc1cnc(OC)n2nc(NS(=O)(=O)c3c(OCC(F)F)cccc3C(F)(F)F)nc12 | – | 0.255 µM (active) |
| COC(=O)C(C)Oc1ccc(Oc2ccc(Cl)cc2Cl)cc1 (stereo not given) | inactive | 3.97 µM (active) and 4.91 µM (active) |
| COP(=S)(OC)Oc1nc(Cl)c(Cl)cc1Cl | – | 6.12 µM (active) |
| COc1nc(C)nc(NC(=O)NS(=O)(=O)c2ccccc2CCC(F)(F)F)n1 | inactive | 2.44 µM (active) |

| SMILES | outcome | AC50 |
| --- | --- | --- |
| Cc1c(F)c(F)c(COC(=O)C2C(/C=C(\Cl)C(F)(F)F)C2(C)C)c(F)c1F (stereo not given) | inactive | – |
| CON(C)C(=O)Nc1ccc(Cl)c(Cl)c1 | – | 0.752 µM (active) |
| Cc1ccc(-c2c(Cl)nc(C#N)n2S(=O)(=O)N(C)C)cc1 | inactive | – |
| CCNc1nc(Cl)nc(NC(C)C)n1 | – | 1.62 µM (active) |
| CCCCC(CC)COC(=O)c1ccccc1C(=O)OCC(CC)CCCC (stereo not given) | inactive | – |
| CCc1nn(C)c(C(=O)NCc2ccc(C(C)(C)C)cc2)c1Cl | – | 20 µM (active) |
| CNC(=O)ON=CC(C)(C)SC | inactive | – |
| N#Cc1cc(Br)c(O)c(Br)c1 | inactive | – |
| C#CCOS(=O)OC1CCCCC1Oc1ccc(C(C)(C)C)cc1 (stereo not given) | – | 1.9 µM (active) |
| CC1=C(C(=O)Nc2ccccc2)SCCO1 | – | 7.64 µM (active) |
| CCNc1nc(Cl)nc(NCC)n1 | inactive | – |
| Fc1ccc(Oc2ccnc3cc(Cl)cc(Cl)c23)cc1 | – | 5.01 µM (active) |
| O=C(Nc1ccccc1)Nc1ccnc(Cl)c1 | – | 8.16 µM (active) |
| COP(N)(=O)SC (stereo not given) | inactive | – |
| CCOC(=O)C(Cl)Cc1cc(-n2nc(C)n(C(F)F)c2=O)c(F)cc1Cl (stereo not given) | inactive | – |
| N#CC(CCc1ccc(Cl)cc1)(Cn1cncn1)c1ccccc1 (stereo not given) | – | 1.89 µM (active) |
| CCOP(=S)(OCC)SCn1c(=O)oc2cc(Cl)ccc21 | inactive | – |
